Source: PubChem BioAssay
The source made the active and inactive calls.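 The calls were made as follows, unless noted: active = fluorescence slope higher than the sample average by over 3 SD (cut at about -0.22 in these data, passing the limit was not always enough); inactive = the rest.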

How the values were obtained:
[1] = inhibitors of E-selectin induction by TNFa, primary screen, imaging, HUVEC, immunofluorescence, MLSMR starter and 10KST1 sets (AID 487;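 active = visually confirmed hit in the image check and inhibition above 20%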;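 as to inhibition: signal is fraction of cell area covered by stained E-selectin grains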;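 as to nuclei count: 100% = median nuclei count of all wells on the same plate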); details: HUVEC TNFalpha-induced E-selectin immunofluorescence imaging, at 2 µM; inhibition: stronger effect = higher value; nuclei count: measured here: cell number, toxicity
[2] = DUSP6 inhibitors restoring Erk phosphorylation by chemical complementation, primary imaging in DUSP6-transfected HeLa (AID 609;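 active = compounds giving at least 50% inhibition in the cell-based MKP-3 phosphatase rescue imaging test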;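 as to inhibition: phospho-Erk level distribution per well compared with pooled transfected vehicle control wells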); details: HeLa MKP-3 transfected, phospho-Erk imaging KS statistic, at 10 µM, cells stimulated with TPA for 15 min
[3] = target: Dual specificity protein phosphatase 6 (Homo sapiens) (UniProt Q16828); experiment: as above; details: HeLa MKP-3 transfected, phospho-Erk imaging KS statistic; at 10 µM; stronger effect = higher value; cells stimulated with TPA for 15 min
Dual specificity protein phosphatase 6 (Homo sapiens), sequence (Q16828 whole entry, looked up): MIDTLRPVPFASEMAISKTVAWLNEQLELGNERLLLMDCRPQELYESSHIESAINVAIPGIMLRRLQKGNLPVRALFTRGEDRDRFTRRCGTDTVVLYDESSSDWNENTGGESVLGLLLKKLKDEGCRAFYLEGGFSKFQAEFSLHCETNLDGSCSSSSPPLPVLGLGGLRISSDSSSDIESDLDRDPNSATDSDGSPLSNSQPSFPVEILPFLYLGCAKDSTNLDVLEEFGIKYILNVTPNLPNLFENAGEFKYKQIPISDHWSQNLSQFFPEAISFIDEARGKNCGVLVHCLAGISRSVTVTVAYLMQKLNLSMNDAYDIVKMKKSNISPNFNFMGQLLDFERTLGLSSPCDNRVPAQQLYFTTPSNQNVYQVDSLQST

[4] = target: Voltage-gated potassium channel subunit beta-2 (Rattus norvegicus) (UniProt P62483); experiment: KvBeta enzyme negative modulators, primary screen, biochemical, NADPH fluorescence (AID 622); details: recombinant KvBeta, 4-cyanobenzaldehyde reduction, at 10 µM, stronger effect = higher value;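 also: slope of raw intensity against log time taken from 70 to 1610 s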
Voltage-gated potassium channel subunit beta-2 (Rattus norvegicus), sequence (P62483 whole entry, looked up): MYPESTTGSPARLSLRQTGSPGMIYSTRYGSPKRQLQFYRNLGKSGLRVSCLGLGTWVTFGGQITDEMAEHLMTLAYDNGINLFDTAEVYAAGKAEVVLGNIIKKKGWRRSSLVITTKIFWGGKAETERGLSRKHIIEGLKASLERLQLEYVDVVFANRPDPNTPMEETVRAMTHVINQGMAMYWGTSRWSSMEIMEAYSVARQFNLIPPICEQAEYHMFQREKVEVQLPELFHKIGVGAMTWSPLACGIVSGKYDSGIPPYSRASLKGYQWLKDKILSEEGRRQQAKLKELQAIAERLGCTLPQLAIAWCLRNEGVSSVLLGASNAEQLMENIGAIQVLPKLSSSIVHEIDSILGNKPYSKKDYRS

[5] = target: Voltage-gated potassium channel subunit beta-2 (Rattus norvegicus) (UniProt P62483); experiment: KvBeta positive modulators, primary screen, biochemical, NADPH fluorescence (AID 623;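 active = NADPH fluorescence slope more negative than the mean of all samples by about 3 SD, 99.7% confidence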;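 also: fluorescence intensity change per second fitted from 20 to 320 s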); details: Recombinant KvBeta, NADPH fluorescence decrease slope, 10 min; at 10 µM; stronger effect = lower value
[6] = target: Muscarinic acetylcholine receptor M4 (Homo sapiens) (UniProt P08173); experiment: compounds altering M4/GIRK thallium flux, either direction, primary screen, M4 allosteric agonist project, cell-based, HEK293 M4/GIRK, BTC-AM (AID 625;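 active = fluorescence slope after compound addition differing from the mean of all tested samples at 99.7% confidence, mostly higher but some lower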;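 also: thallium influx through GIRK channels coupled to M4 in HEK293 cells with BTC-AM dye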); details: at 10 µM, actives lie on both sides
Muscarinic acetylcholine receptor M4 (Homo sapiens), sequence (P08173 whole entry, looked up): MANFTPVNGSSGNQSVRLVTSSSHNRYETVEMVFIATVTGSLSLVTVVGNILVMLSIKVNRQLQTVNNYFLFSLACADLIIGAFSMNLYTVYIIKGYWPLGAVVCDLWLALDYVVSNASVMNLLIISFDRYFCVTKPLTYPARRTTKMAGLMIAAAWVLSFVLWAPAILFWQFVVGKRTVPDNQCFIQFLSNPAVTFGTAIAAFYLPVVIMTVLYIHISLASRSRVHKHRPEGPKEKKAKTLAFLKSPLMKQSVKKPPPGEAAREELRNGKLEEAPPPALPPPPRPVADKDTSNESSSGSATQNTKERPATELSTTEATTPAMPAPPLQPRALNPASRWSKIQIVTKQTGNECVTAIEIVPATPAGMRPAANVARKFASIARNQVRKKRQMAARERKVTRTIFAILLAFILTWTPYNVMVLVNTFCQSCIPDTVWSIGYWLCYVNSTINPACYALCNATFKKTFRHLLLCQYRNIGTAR

[7] = inhibitors of larval lipid processing in zebrafish, primary screen, whole organism, PED6 fluorescence, gall bladder and intestine (AID 686;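 active = a full or partial loss of lipid-probe fluorescence in the fish gall bladder, intestine or both, judged by eye; inactive = no fluorescence loss, or compound toxic to the fish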;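 also: larvae 5 to 7 days old with five fish per well; signal comes from phospholipase A2 cleavage of quenched PED6 carried via bile; overnight exposure to compound and PED6 before scoring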); details: Zebrafish larvae PED6 lipid processing, fluorescence scoring; screened at 20 µM (by protocol)
[8] = inhibitors of Chlamydomonas gravitaxis, primary screen, whole organism, Chlamydomonas reinhardtii, WT vs cilia-less mutant, absorbance, 96-well (AID 463189;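 active = inhibition at or above 50% relative to wild type and mutant plate controls; inactive = inhibition below 50%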;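 also: 0% = wild type cc124 cells in DMSO and 100% = ciliumless bld1 mutant cells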); details: OD600 absorbance, 2 days, at 10 µM, stronger effect = higher value
[9] = measured here: cell density z-score
[10] = measured here: nuclear c-Myc green intensity z-score
[11] = measured here: nuclear pErk red intensity z-score, stronger effect = higher value

Row | Compound | inhibition [1] | nuclei count [1] [%] | z-score [2, 9] | z-score [2, 10] | z-score [2, 11] | inhibition [3] | fluorescence slope [4] | NADPH fluorescence slope [5] | fluorescence slope [6] | outcome [7] | inhibition [8]
1 | COc1cc(C(=O)NCC(=O)n2nc(C)cc2C)cc(OC)c1OC | 19% (inactive) | 141 | 1.48 | 0.2 | -2.19 | 20.8% (inactive) | -0.389 (inactive) | 7.5e-06 (inactive) | 0.00583 (inactive) | inactive; toxic | -4.24% (inactive)
2 | CCn1cc(/C=N/O)c(C)n1 | -98.3% (inactive) | 153 | 1.83 | -0.528 | -0.0353 | 13.2% (inactive) | -0.345 (inactive) | -3.9e-05 (inactive) | 0.00667 (inactive) | inactive | 17.2% (inactive)
3 | CC1(c2cnc(Nc3ccccc3)s2)CCC(=O)O1 (stereo not given) | -192% (inactive) | 138 | 0.619 | -0.905 | -1.23 | 24.7% (inactive) | -0.359 (inactive) | 1.9e-06 (inactive) | 0.00609 (inactive) | active; weak signal in gallbladder only | 9.89% (inactive)
4 | O=C(CCN1CCCC1Cc1ccccc1)c1ccc2c(c1)OCCO2 (stereo not given) | -106% (inactive) | 162 | -1.44 | -1.2 | 0.369 | 1.75% (inactive) | -0.423 (inactive) | -6.5e-05 (inactive) | 0.00498 (inactive) | inactive | 7.98% (inactive)
5 | CCOC(=O)c1cc(CC)sc1NC(=O)C1CC1 | 5.7% (inactive) | 151 | 0.13 | -0.277 | 0.203 | 1.75% (inactive) | -0.369 (inactive) | -6.8e-05 (inactive) | 0.0058 (inactive) | inactive | -9.3% (inactive)
6 | O=P(O)(c1ccccc1)c1ccccc1O | 2% (inactive) | 77.2 | 0.571 | 0.329 | 0.814 | 5.57% (inactive) | -0.452 (inactive) | -1.5e-05 (inactive) | 0.00546 (inactive) | inactive | 28.7% (inactive)
7 | Cc1nc2sc(C)c(C)c2c(=O)o1 | -24.2% (inactive) | 180 | -0.563 | -1.75 | 1.05 | -5.89% (inactive) | -0.39 (inactive) | -4.5e-05 (inactive) | 0.0058 (inactive) | inactive | 6.15% (inactive)
8 | COc1ccc[nH]c1=O | -53.5% (inactive) | 156 | -0.586 | 0.536 | -1.08 | 11.3% (inactive) | -0.41 (inactive) | -4.9e-05 (inactive) | 0.00623 (inactive) | inactive | 14.4% (inactive)
9 | COc1ccc(C(=O)NCC(=O)n2nc(C)cc2C)cc1OC | -38.7% (inactive) | 95.9 | -0.145 | 0.45 | -1.73 | 3.66% (inactive) | -0.415 (inactive) | -1.8e-05 (inactive) | 0.00491 (inactive) | inactive | -5.61% (inactive)
10 | O=C(Oc1ccccc1)c1c(Cl)cccc1P(=O)(O)O | -22.4% (inactive) | 146 | -1.16 | 0.0504 | -1.03 | -0.159% (inactive) | -0.396 (inactive) | -2.5e-05 (inactive) | 0.00459 (inactive) | inactive | -7.77% (inactive)
11 | COc1cccc(C(=O)NCC(=O)n2nc(C)cc2C)c1 | -70.4% (inactive) | 88.5 | 0.974 | 0.517 | -1.04 | 15.1% (inactive) | -0.462 (inactive) | -4.4e-05 (inactive) | 0.00505 (inactive) | inactive | 36% (inactive)
12 | CCOC(=O)C(OC(=O)c1sc(=S)n(C)c1C)C(C)=O (stereo not given) | -34.4% (inactive) | 86.4 | 0.548 | -0.227 | -0.266 | 7.48% (inactive) | -0.553 (inactive) | -3.9e-05 (inactive) | 0.00794 (inactive) | inactive | 63.7% (active)
13 | CN(C)/C=C1\N=C(c2cccs2)OC1=O | -85.3% (inactive) | 178 | -0.766 | -0.714 | 0.335 | 1.75% (inactive) | -0.406 (inactive) | -4e-05 (inactive) | 0.00407 (inactive) | inactive | 26.8% (inactive)
14 | COC(=O)C1C(=O)NCC1c1ccccc1 (stereo not given) | 1.3% (inactive) | 81.1 | 5.99 | -1.76 | -1.15 | 49.5% (inactive) | -0.482 (inactive) | -4e-05 (inactive) | 0.00479 (inactive) | inactive | 31.4% (inactive)
15 | CC(C)CCOc1ccc(Cl)cc1CN1CCOCC1 | -12.9% (inactive) | 146 | -1.08 | -0.136 | -0.739 | -3.98% (inactive) | -0.378 (inactive) | -7.1e-06 (inactive) | 0.00465 (inactive) | inactive; toxic | 106% (active)
